Screening data as filed in PubChem BioAssay.
Not all results are given here.
aSyn 5UTR act – Activators working through SNCA 5'UTR binding (MLPCN). hit rate 7.1% among 300,000. alpha-synuclein 5'UTR reporter, activators screen. activity score, % (tested at 7.5 µM), hits read low. AID 1814; in the data active = activity score below about -60%
Starred values were filed as active, the others as inactive.

SMILES	aSyn 5UTR act
O=C(/C=C\c1ccco1)c1ccc(NC(=O)c2ccco2)cc1	-143.4*
O=C(CCCCl)Oc1ccc2cc(-c3ccc4ccccc4n3)c(=O)oc2c1	-124.5*
O=C(Nc1cc(=O)[nH]c(=O)[nH]1)c1cc(Cl)ccc1Cl	-64.9*
CC(C)c1ccc(C(=O)NN2C(=O)C3CCCCC3C2=O)cc1 (stereo not given)	-84.9*
NC(=S)Cc1nc(-c2ccc(Cl)cc2)cs1	-103.9*
O=C1NCCN/C1=C\C(=O)c1ccc(F)cc1	-81.3*
COc1ccccc1NC(=S)Nc1ccc2cn[nH]c2c1	-101.2*
CCCC/C=C1\CCc2c([nH]c3ccccc23)C1=O	-75.0*
COc1ccc(NC2=C(Cl)C(=O)N(CCc3ccccc3)C2=O)cc1	-68.0*
N/C(=N\OC(=O)c1cc(Br)ccc1Cl)c1cccnc1	-215.3*
Cc1ccc2nsnc2c1NC(=O)CCl	-82.3*
COc1ccc(O)c(-c2cc(-c3ccccc3Cl)[nH]n2)c1	-115.3*
CC(=O)OCc1nc2ccccc2s1	-136.1*
CCN(CC)c1ccc(/C=N/NC(=O)c2ccc(Br)o2)cc1	-160.3*
CCOc1cc(C2c3c(n[nH]c3C)C(=O)N2c2ccc(Br)cc2)ccc1O (stereo not given)	-61.8*
COc1ccccc1OCC(=O)N/N=C/c1c(O)ccc2ccccc12	59.6
Cc1ccc(/C=C2\SC(=S)N(CCCC(=O)Nc3ccc(O)cc3)C2=O)cc1	103.6
CCN1CCN(Cc2ccc(NC(=O)c3ccc(C)c(NC(=O)C(=O)c4c[nH]c5ccccc45)c3)cc2C(F)(F)F)CC1	111.6
CSc1nnc2c(n1)c(C)nn2-c1cccc(C)c1	-172.1*
Cc1cc(C(=O)O/N=C(\N)c2ccncc2)ccc1[N+](=O)[O-]	-124.1*
CCc1c(C)nc2cc(-c3ccc(OC)cc3)[nH]n2c1=O	-156.0*
CC(=O)CN1Cc2ccccc2/C1=N\C(=O)Nc1ccccc1	-72.6*
CCNC(=O)NC(=O)COc1ccccc1C#N	-89.3*
c1ccc2[nH]c(CSc3nc4ccccc4o3)nc2c1	-77.7*
COc1cccc(NC(=O)c2csc3c2CCCC3)c1	-133.8*
SMILES	aSyn 5UTR act
COc1ccc(/C=C2\OC(=O)c3c(OC)cccc32)cc1OC	-200.2*
CCNC(=S)N/N=C(\C)c1cccc([N+](=O)[O-])c1	-62.1*
Cn1ncc2c(O/N=C(\N)c3ccc(C(C)(C)C)cc3)ncnc21	104.1
CC(=O)Nc1ccccc1OCC(=O)c1ccc2c(c1)OCO2	-98.8*
O=C(Nc1ccc(CN2CCOCC2)cc1)c1ccc(Cl)cc1Cl	-96.4*
Cn1c(-c2cc3ccc(OC(=O)C(C)(C)C)cc3oc2=O)nc2ccccc21	-117.3*
CC(C)(C)C1(C)OC(=O)C(=Cc2ccc(OCC(=O)Nc3ccccc3)cc2)C(=O)O1 (stereo not given)	-84.1*
CN1CCc2c(sc(/N=C/c3cccs3)c2C(N)=O)C1	-74.8*
Cc1ccc2nc(Nc3nc(CSc4nc5ccccc5s4)cc(=O)[nH]3)nc(C)c2c1	61.3
O=C(Nc1ccc(Br)c(C(F)(F)F)c1)c1ccccc1	-90.1*
CCOC(=O)C(Nc1ccc2ccccc2c1)C(=O)OCC	-138.1*
FC(F)Sc1ccc(NC(=S)NC2CCCC2)cc1	-104.5*
Oc1ccc2ccccc2c1C=Nc1ccccc1-c1nc2ccccc2[nH]1	-79.1*
CCOc1ccc(C2=Nn3c(nnc3-c3ccc(OC)cc3)SC2)cc1	84.3
Cc1ccc(C(=O)Cn2nnc3ccccc32)cc1C	-90.4*
CCn1cc(C(=O)Nc2ccc(Cl)cc2Cl)cn1	-71.8*
Cc1ccc(NC(=O)C2CCCN(C(=O)c3ccc(Cl)cc3)C2)cc1C (stereo not given)	-100.5*
CCOc1ccc2[nH]c3ncccc3c(=O)c2c1	-138.6*
N#C/C(=N\Nc1cccc(F)c1)C(=N)N1CCCCCC1	-94.9*
CCOC(=O)c1sc(-c2ccc(C)cc2)c(C#N)c1C	-64.9*
O=c1c2c(nc3cc(-c4ccc(Cl)cc4)[nH]n13)CCS2	-131.5*
Cc1c(C(=O)NCc2ccco2)sc2nc(-c3ccccc3)cn12	-83.0*
c1ccn(-c2ccc(N3CCOCC3)cc2)c1	-124.8*
CCOC(=O)Cc1cc(-c2ccc(OC)cc2)nc2ccc3ccccc3c12	-117.1*
Cc1cc(C(=O)COc2ncnc3sccc23)c(C)n1C	-124.6*
SMILES	aSyn 5UTR act
Cn1c(NC(=O)/C=C\c2ccccc2)cc(=O)n(C)c1=O	-136.8*
COc1ccc(-n2c(=S)[nH]c3cc(C(=O)Nc4ccc(F)cc4)ccc3c2=O)c(OC)c1	-141.9*
CC(=O)Nc1sc(N/N=C\c2ccccc2F)nc1-c1cccs1	-184.1*
O=C(CCSc1ccccc1)N1CCN(c2ccccc2)CC1	-136.6*
O=[N+]([O-])c1cccc(-c2noc(-c3ccco3)n2)c1	-95.8*
Cc1cc(C)cc(NC(=O)c2cc(C)n(Cc3cccs3)c2C)c1	-116.5*
Cc1ccc(N/C(N)=N/c2nc(CSc3nnc(C)s3)cc(=O)[nH]2)c(C)c1	83.5
CCN1CCN(c2ccc(NC(=O)c3ccc(Br)o3)cc2)CC1	-91.2*
COc1ccc(Nc2ncnc3ccccc23)cc1	-152.0*
O=C(NC(=S)Nc1ccc2c(c1)OCO2)c1ccccc1	-199.1*
CC(=O)Nc1sc(N/N=C\c2cccc(Cl)c2)nc1-c1cccs1	-82.0*
CCOC(=O)c1c(C)[nH]c(C(=O)COC(=O)C2CC2C)c1C (stereo not given)	-142.9*
